The assay is described as follows: M. tuberculosis growth inhibition, HTS (AID 1259417).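 Note: bacteria grown with compound for 5 days at 37 °C.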 Conditions: stronger effect = higher value, concentration not given here.
The mark [1] stands for this setting: M. tuberculosis DsRed fluorescence growth inhibition.
Where [2] appears, read: M. tuberculosis growth inhibition.

Here are results for 45 compounds from PubChem BioAssay AID1259417 (TB Discovery Research, Infectious Disease Research Institute, 2018).

Each structure is given as a SMILES string. About 760 (69%) of roughly 1,100 compounds were called active. The rule behind the calls is not given here. The set was probably picked from earlier hits. This is one part of the list.

Take `CCN(CC)CCn1c(=N)n(CC(O)COc2ccc(Cl)cc2Cl)c2ccccc21` (stereo not given): the inhibition under setting [1] is 100% (active) and the inhibition under setting [2] came out at 98%.

In the case of `CC(=O)N1CCN(c2cc3c(cc2F)c(=O)c(C(=O)O)cn3C2CC2)CC1`, the inhibition by setting is: under setting [1], 97.5% (active); under setting [2], 97.7%.

On to `CC(=N/N=C1\NC(=O)C(Cc2ccc(Cl)cc2)S1)c1ccc(F)cc1` (stereo not given), for which the inhibition reads like this: under setting [1], 5% (inactive); under setting [2], -11.9%.

As to `O=C(c1ccc(NC(=O)C2(c3ccccc3)CCCC2)cc1)N1CCCCC1`, the inhibition was 99.8% (active) under setting [1] and 99.3% under setting [2].

Regarding `Cc1ccc(C(=O)NCCC23CC4CC(CC(C4)C2)C3)cc1`, the inhibition is 100% (active) under setting [1] and 97.3% under setting [2].

Turning to `CCOc1ccc(NC(=O)CSc2nnc(Cc3ccc(OC)cc3)o2)cc1`, the inhibition by setting is: under setting [1], 3.01% (inactive); under setting [2], 2.07%.

For the compound `Cc1ccc(-c2nc(NC(=O)CO)cs2)cc1`, the inhibition under setting [1] is 99.1% (active) and the inhibition under setting [2] was determined as 100%.

Take `Cc1ccc(C(C)C)cc1OCCCCn1ccnc1`: the inhibition by setting is: under setting [1], 100% (active); under setting [2], 99.6%.

Take `COC(=O)c1c2c(n3ccc(C)cc13)C(=O)c1ccccc1C2=O`: the inhibition was 99.2% (active) under setting [1] and 98.8% under setting [2].

Regarding `O=C(Nc1cccc(Br)c1)c1ccc([N+](=O)[O-])s1`, the inhibition was 6.23% (inactive) under setting [1] and 3.28% under setting [2].

On to `COc1c(N2CCNC(C)C2)c(F)cc2c(=O)c(C(=O)O)cn(C3CC3)c12` (stereo not given), for which the inhibition is 99.5% (active) under setting [1] and 101% under setting [2].

Take `Cc1ccc(C)c(-c2nnc(NC(=O)C(C)C)o2)c1`: the inhibition is, setting by setting: under setting [1], 67% (active); under setting [2], 78.6%.

For the compound `COC(=O)c1c(-c2ccccc2)csc1NC(=O)c1cc(OC)cc(OC)c1`, the inhibition is, setting by setting: under setting [1], 4.19% (inactive); under setting [2], -6.55%.

In the case of `Cc1ccc(C)c(-c2nnc(NC(=O)c3cccc4ccccc34)o2)c1`, the inhibition under setting [1] was -3.96% (inactive) and the inhibition under setting [2] is -5.52%.

Consider `Cc1cccc(Nc2nnc(SCC(=O)Nc3cccnc3Cl)s2)c1`, for which the inhibition is 3% (inactive) under setting [1] and 14.2% under setting [2].

With `CCC(C)NCCCOc1ccc(Cl)c2ccccc12` (stereo not given), the inhibition was 97.1% (active) under setting [1] and 89.4% under setting [2].

On to `CCOC(=O)c1c(NC(=O)c2ccc([N+](=O)[O-])c(C)c2)sc(C)c1-c1ccccc1`, for which the inhibition is 2.11% (inactive) under setting [1] and -28.3% under setting [2].

For the compound `CCc1nc2sc(C(=O)NCc3ccc(F)cc3)c(N)c2c(C(F)(F)F)c1C`, the inhibition under setting [1] was 41.1% (active) and the inhibition under setting [2] is 20.9%.

On to `COc1ccccc1-c1nnc(NC(=O)c2sc3ccccc3c2Cl)o1`, for which the inhibition was -1.61% (inactive) under setting [1] and -16% under setting [2].

As for `O=C(CC12CC3CC(CC(C3)C1)C2)Nc1cccc(C(F)(F)F)c1`, the inhibition under setting [1] was 97.7% (active) and the inhibition under setting [2] came out at 85.6%.

As for `C#CCOCCOCCOCCNc1nc(N2CCN(C(=O)[C@H](Cc3cc4ccccc4[nH]3)n3cc([C@@H](N)CC(C)C)nn3)CC2)nc(N2CCN(C(=O)[C@H](Cc3cc4ccccc4[nH]3)n3cc([C@@H](N)CC(C)C)nn3)CC2)n1`, the inhibition runs as follows: under setting [1], 68% (active); under setting [2], 50.3%.

Regarding `Cc1ccc(-c2csc3ncn(C(C)C(=O)OC4CCCCC4)c(=O)c23)cc1C` (stereo not given), the inhibition by setting is: under setting [1], -0.545% (inactive); under setting [2], -11%.

In the case of `Cc1ccc(-c2nnc(NC(=O)c3nc4ccccc4s3)o2)c(C)c1`, the inhibition reads like this: under setting [1], 21.8% (active); under setting [2], 89.7%.

Turning to `COC(=O)c1sccc1NC(=O)c1c(F)c(F)c(F)c(F)c1F`, the inhibition runs as follows: under setting [1], 99.1% (active); under setting [2], 97.7%.

For `C=CCn1c(O)c(C2=c3ccccc3=NC2=O)sc1=N`, the inhibition by setting is: under setting [1], -9.61% (inactive); under setting [2], 14.7%.

Consider `O=C(C=Cc1cccc(C(F)(F)F)c1)Nc1cccc(C(F)(F)F)c1`, for which the inhibition by setting is: under setting [1], 25.5% (inactive); under setting [2], 6.54%.

As to `COC(=O)CSc1nnc(-c2ccc(Cl)cc2)o1`, the inhibition was 61.4% (active) under setting [1] and 85% under setting [2].

For `NC(=O)c1c(NC(=O)c2c(F)c(F)c(F)c(F)c2F)sc2c1CCC2`, the inhibition is 98.9% (active) under setting [1] and 95.4% under setting [2].

Take `CCOC(=O)COc1ccc2c(C#N)c3ccccn3c2c1`: the inhibition under setting [1] was -0.849% (inactive) and the inhibition under setting [2] is 22.1%.

Regarding `COc1ccc(-c2nnc(NC(=O)c3ccc(Cl)s3)o2)cc1`, the inhibition is 75.4% (active) under setting [1] and 80.6% under setting [2].

Regarding `CCOc1cc(CNCCO)cc(Br)c1OCc1ccc(Cl)cc1Cl`, the inhibition is, setting by setting: under setting [1], 37.7% (active); under setting [2], 41.3%.

`CN1CCC(O)(c2cccs2)C(C(=O)c2cccs2)C1` (stereo not given): the inhibition is, setting by setting: under setting [1], 100% (active); under setting [2], 98.7%.

For the compound `COc1ccccc1-c1coc2cc(OCC(=O)OC3CCCCC3)ccc2c1=O`, the inhibition is 40.7% (active) under setting [1] and 66.9% under setting [2].

Consider `O=C(Nc1nnc(-c2cccs2)o1)c1cccc(C(F)(F)F)c1`, for which the inhibition by setting is: under setting [1], 1.3% (inactive); under setting [2], 6.76%.

Consider `CCc1ccc(OCC(=O)NNC(=O)c2cnccn2)c(Br)c1`, for which the inhibition was 93.6% (active) under setting [1] and 95.4% under setting [2].

Take `Cc1nc2ccccn2c1C(=O)NCc1ccc2c(c1)OCO2`: the inhibition by setting is: under setting [1], 99.7% (active); under setting [2], 99.6%.

In the case of `O=C(Nc1nnc(-c2ccc(F)cc2)o1)c1ccco1`, the inhibition by setting is: under setting [1], 26% (inactive); under setting [2], 16.6%.

For the compound `CC(C)(C)C(=O)Nc1nnc(-c2ccc(Br)cc2)o1`, the inhibition was 90.8% (active) under setting [1] and 84.1% under setting [2].

As for `NC(=O)C1CCN(C2=NC(=O)C(=Cc3ccc(Cl)cc3Cl)S2)CC1`, the inhibition was 100% (active) under setting [1] and 99.1% under setting [2].

`Cc1ccc(Oc2cc(NC(=O)CCCn3nc(C)c([N+](=O)[O-])c3C)cc([N+](=O)[O-])c2)cc1`: the inhibition is 0.414% (inactive) under setting [1] and -13.5% under setting [2].

`Oc1cccc2ccc(C=Cc3cccc(F)c3)nc12`: the inhibition is, setting by setting: under setting [1], 98.8% (active); under setting [2], 99.7%.

On to `O=C(Cc1ccc(F)cc1)Nc1ccc(Cl)c(C(F)(F)F)c1`, for which the inhibition is 50.9% (active) under setting [1] and 31.5% under setting [2].

As to `Cc1cc(NC(=O)CSc2nnc(Cc3ccccc3)o2)no1`, the inhibition under setting [1] is -2.93% (inactive) and the inhibition under setting [2] was 6.89%.

For `CCOC(=O)c1c(NC(=O)COc2ccc(C(C)C)cc2)sc2c1CCC2`, the inhibition under setting [1] is 44.6% (active) and the inhibition under setting [2] turned out to be 99.6%.

Turning to `Cc1cc(Cl)ccc1NC(=O)CCc1ccc(S(=O)(=O)NCC(C)C)cc1`, the inhibition under setting [1] was 95.3% (active) and the inhibition under setting [2] was 83.6%.
